± gives the standard deviation.
What follows are sequences tested on MILI (PIWIL2) piRISC loaded with L1MC piRNA (26 nt) (assay: pre-steady-state target cleavage rate (min^-1); guide: L1MC piRNA 5'p-UAACUAAAUACUAUGCAAGCUGUAGG; MIWI and MILI are mouse PIWI proteins and EfPiwi is from a freshwater sponge; tags in brackets are library labels; higher = faster piRNA-guided slicing of the target). Conditions: auxiliary factor: none (no GTSF1).
In short: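 Using HEPES–potassium acetate buffer at 33 °C, 1 nM active affinity-purified piRISC with a single synthetic guide was mixed with 0.1 nM transcribed, DNA-blocked target RNA library for 0–8 or 0–960 min, with or without 500 nM GTSF1 partner protein. Uncleaved targets were sequenced and normalised to depth and to weakly complementary targets, and three trials were pooled with k3 capped at 0.0001 min^-1. A burst-and-steady-state fit gave the pre-steady-state cleavage rate.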
With UCCUGGAUGUCGAACGUACGUAUUUAGUUA the “pre-steady-state target cleavage rate” value was less than 0.0001. With UCCUGGAUGUCGAACGUUAGUAUUUACAAA the “pre-steady-state target cleavage rate” value was less than 0.0001. UCCUGCUACAGCUUGCAUAGAUAUUAGAAA was tested, and the “pre-steady-state target cleavage rate” value was less than 0.0001. With UCCUGGAUGUCCUUGCAAAGAAUUUAGUUA the “pre-steady-state target cleavage rate” value was 0.00283 ± 0.0026.
